Values joined by “and” are separate entries in the source; they are usually repeats but may differ in a detail not shown here. Identical values can stand only once.
Test: growth inhibition of BT084 medulloblastoma cells, cell-based, ICGC_MB145, cisplatin and BGB IC40 combos (AID 1671461);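 note: cells exposed to drugs for 96 hours; 0% = vehicle DMSO and 100% = high DMSO full killing control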
Conditions: drug combinations, cisplatin combination, at 0.5 µM, stronger effect = higher value

Structure (SMILES)	inhibition [%]
CC(Oc1cc(-c2cnn(C3CCNCC3)c2)cnc1N)c1c(Cl)ccc(F)c1Cl (stereo not drawn)	-5.89
O=C(O)c1cc2cccc([N+](=O)[O-])c2[nH]1	-11.3
O=c1[nH]c(=O)n(C2CC(O)C(CO)O2)cc1I (stereo not drawn)	-7.3

Same assay, conditions: drug combinations, cisplatin combination, at 5 µM, stronger effect = higher value

Structure (SMILES)	inhibition
COc1ccccc1S(=O)(=O)Nc1ccc2c(c1)CN(C)C(=O)N2	15.1%
Cc1cc(C#N)cc(C)c1Oc1nc(Nc2ccc(C#N)cc2)nc(N)c1Br	-30.7%
Nc1ncn(C2OC(CO)C(O)C2O)c(=O)n1 (stereo not drawn)	53.9%
Cc1cc(C)c(Nc2ccnc(Nc3ccc(C#N)cc3)n2)c(C)c1	-181%
COc1ccc(CC(N)C(=O)NC2C(CO)OC(n3cnc4c(N(C)C)ncnc43)C2O)cc1 (stereo not drawn)	88.5% and 94%
O=c1ccn(C2OC(CO)C(O)C2O)c(=O)[nH]1 (stereo not drawn)	-4.68% and -1.56%
CC=C1NC(=O)C2CSSCCC=CC(CC(=O)NC(C(C)C)C(=O)N2)OC(=O)C(C(C)C)NC1=O (stereo not drawn)	106%
CN(C)CC(=O)Nc1ccc2[nH]c(=O)c3ccccc3c2c1	-4.17% and -13.1% and -46%
CC1OC(n2cc(F)c(=O)[nH]c2=O)C(O)C1O (stereo not drawn)	3.57%
Nc1ccn(C2OC(CO)C(O)C2(F)F)c(=O)n1 (stereo not drawn)	52.1% and 55.8% and 69.2%
Cc1cn(C2CC(N=[N+]=[N-])C(CO)O2)c(=O)[nH]c1=O (stereo not drawn)	-13.7% and 8.51%
CC(C=CC(=O)NO)=CC(C)C(=O)c1ccc(N(C)C)cc1 (stereo not drawn)	104%
NC(=S)NN=Cc1ncccc1N	-3.12%
CC(C)(C#N)c1ccc(N2C(=O)OCc3cnc4ccc(-c5cnc6ccccc6c5)cc4c32)cc1	60.4%
CC1CN(c2c(F)c(N)c3c(=O)c(C(=O)O)cn(C4CC4)c3c2F)CC(C)N1 (stereo not drawn)	-70.7%
